Reference: the supplement of paper PMC4466140

Assays:
Assay in all cases: SPOT peptide array binding signal intensity (averaged, normalized) (arbitrary units (background-subtracted, floor 0; scale differs between SH3 domains)); higher = stronger binding of the SH3 domain to the peptide
CaNbp2 = target: CaNbp2
Outline: (§1)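 The binding signal is the normalized, background-subtracted spot intensity averaged over replicates; its arbitrary units differ between domains. It was obtained by incubating 10 μg/ml GST-fused SH3 domains from four yeast species overnight at 4°C in TBS-based blocking buffer on cellulose membranes with synthetic 15-mer peptides, cysteines replaced by serines, then detecting with anti-GST antibody, HRP anti-mouse secondary and luminol.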

CaRvs167 = target: CaRvs167
Outline: as §1

CaRvs167-3 = target: CaRvs167-3
Outline: as §1

CaSho1 = target: CaSho1
Outline: as §1

CaSla1-D1-D2 = target: CaSla1-D1-D2
Outline: as §1

CaSla1-D3 = target: CaSla1-D3
Outline: as §1

ScAbp1 = target: ScAbp1
Outline: as §1

ScBbc1 = target: ScBbc1
Outline: as §1

ScBem1-D1 = target: ScBem1-D1
Outline: as §1

ScBzz1-D1 = target: ScBzz1-D1
Outline: as §1

ScBzz1-D2 = target: ScBzz1-D2
Outline: as §1

ScCyk3 = target: ScCyk3
Outline: as §1

ScFus1 = target: ScFus1
Outline: as §1

ScHof1 = target: ScHof1
Outline: as §1

ScHse1 = target: ScHse1
Outline: as §1

ScLsb1 = target: ScLsb1
Outline: as §1

ScLsb2 = target: ScLsb2
Outline: as §1

ScLsb3 = target: ScLsb3
Outline: as §1

ScLsb4 = target: ScLsb4
Outline: as §1

ScMyo3 = target: ScMyo3
Outline: as §1

ScMyo5 = target: ScMyo5
Outline: as §1

ScNbp2 = target: ScNbp2
Outline: as §1

ScPex13 = target: ScPex13
Outline: as §1

ScRvs167 = target: ScRvs167
Outline: as §1

ScSho1 = target: ScSho1
Outline: as §1

ScSla1-D1-D2 = target: ScSla1-D1-D2
Outline: as §1

ScSla1-D3 = target: ScSla1-D3
Outline: as §1

SpAbp1-D1 = target: SpAbp1-D1
Outline: as §1

SpBbc1 = target: SpBbc1
Outline: as §1

SpBzz1-D1 = target: SpBzz1-D1
Outline: as §1

SpBzz1-D2 = target: SpBzz1-D2
Outline: as §1

SpCyk3 = target: SpCyk3
Outline: as §1

SpHof1 = target: SpHof1
Outline: as §1

SpHof1-2 = target: SpHof1-2
Outline: as §1

SpHof1-3 = target: SpHof1-3
Outline: as §1

SpHse1 = target: SpHse1
Outline: as §1

SpLsb1 = target: SpLsb1
Outline: as §1

SpLsb4 = target: SpLsb4
Outline: as §1

SpMyo1 = target: SpMyo1
Outline: as §1

SpNbp2 = target: SpNbp2
Outline: as §1

SpPex13 = target: SpPex13
Outline: as §1

SpRvs167 = target: SpRvs167
Outline: as §1

SpSla1-D1-D2 = target: SpSla1-D1-D2
Outline: as §1

SpSla1-D3 = target: SpSla1-D3
Outline: as §1

AgAbp1 = target: AgAbp1
Outline: as §1

AgBbc1 = target: AgBbc1
Outline: as §1

AgBem1-D1 = target: AgBem1-D1
Outline: as §1

AgBzz1-D1 = target: AgBzz1-D1
Outline: as §1

AgBzz1-D2 = target: AgBzz1-D2
Outline: as §1

AgCyk3 = target: AgCyk3
Outline: as §1

AgFus1 = target: AgFus1
Outline: as §1

AgHof1 = target: AgHof1
Outline: as §1

AgHse1 = target: AgHse1
Outline: as §1

AgLsb1 = target: AgLsb1
Outline: as §1

AgLsb4 = target: AgLsb4
Outline: as §1

AgMyo5 = target: AgMyo5
Outline: as §1

AgNbp2 = target: AgNbp2
Outline: as §1

AgRvs167 = target: AgRvs167
Outline: as §1

AgSho1 = target: AgSho1
Outline: as §1

AgSla1-D1-D2 = target: AgSla1-D1-D2
Outline: as §1

AgSla1-D3 = target: AgSla1-D3
Outline: as §1

CaAbp1-D1 = target: CaAbp1-D1
Outline: as §1

CaAbp1-D2 = target: CaAbp1-D2
Outline: as §1

CaBbc1 = target: CaBbc1
Outline: as §1

CaBem1-D1 = target: CaBem1-D1
Outline: as §1

CaBzz1-D1 = target: CaBzz1-D1
Outline: as §1

CaBzz1-D2 = target: CaBzz1-D2
Outline: as §1

CaCyk3 = target: CaCyk3
Outline: as §1

CaFus1 = target: CaFus1
Outline: as §1

CaHof1 = target: CaHof1
Outline: as §1

CaHse1 = target: CaHse1
Outline: as §1

CaLsb1 = target: CaLsb1
Outline: as §1

CaLsb4 = target: CaLsb4
Outline: as §1

CaMyo5 = target: CaMyo5
Outline: as §1

Measured: SPOT peptide array binding signal intensity

B1: unnamed (peptide)
chain: MSPLGAPPPPPHKDH
0.833: CaRvs167
2: ScRvs167
0.5: SpHof1-3
1: ScBzz1-D2 | SpHof1
1.5: ScBzz1-D1
12.7: SpRvs167
324: SpBzz1-D1
700: ScMyo3
751: ScMyo5
≤ 0: CaNbp2 | CaRvs167-3 | CaSho1 | CaSla1-D1-D2 | CaSla1-D3 | ScAbp1 | ScBbc1 | ScBem1-D1 | ScCyk3 | ScFus1 | ScHof1 | ScHse1 | ScLsb1 | ScLsb2 | ScLsb3 | ScLsb4 | ScNbp2 | ScPex13 | ScSho1 | ScSla1-D1-D2 | ScSla1-D3 | SpAbp1-D1 | SpBbc1 | SpBzz1-D2 | SpCyk3 | SpHof1-2 | SpHse1 | SpLsb1 | SpLsb4 | SpNbp2 | SpPex13 | SpSla1-D1-D2 | SpSla1-D3
1060: SpMyo1

B2: unnamed (peptide)
chain: SPLGAPPPPPHKDHL
13.5: CaMyo5
8.5: CaBzz1-D1
1: AgCyk3 | CaHse1 | ScRvs167 | SpHof1-2 | SpSla1-D1-D2
1260: SpMyo1
11: ScBzz1-D1
2: SpPex13
176: SpBzz1-D1
670: ScMyo5
0.167: SpRvs167
6: AgSla1-D1-D2
1.5: ScHof1
2.83: AgRvs167
931: ScMyo3
546: AgMyo5
3: AgBzz1-D2 | CaRvs167
≤ 0: AgAbp1 | AgBbc1 | AgBem1-D1 | AgBzz1-D1 | AgFus1 | AgHof1 | AgHse1 | AgLsb1 | AgLsb4 | AgNbp2 | AgSho1 | AgSla1-D3 | CaAbp1-D1 | CaAbp1-D2 | CaBbc1 | CaBem1-D1 | CaBzz1-D2 | CaCyk3 | CaFus1 | CaHof1 | CaLsb1 | CaLsb4 | CaNbp2 | CaRvs167-3 | CaSho1 | CaSla1-D1-D2 | CaSla1-D3 | ScAbp1 | ScBbc1 | ScBem1-D1 | ScBzz1-D2 | ScCyk3 | ScFus1 | ScHse1 | ScLsb1 | ScLsb2 | ScLsb3 | ScLsb4 | ScNbp2 | ScPex13 | ScSho1 | ScSla1-D1-D2 | ScSla1-D3 | SpAbp1-D1 | SpBbc1 | SpBzz1-D2 | SpCyk3 | SpHof1 | SpHof1-3 | SpHse1 | SpLsb1 | SpLsb4 | SpNbp2 | SpSla1-D3
